Screening data as filed in PubChem.
AmpC inh det: Promiscuous and Specific Inhibitors of AmpC Beta-Lactamase (assay with detergent) | P00811 | purified AmpC, nitrocefin hydrolysis with detergent | Potency, µM (doses to about 28.7 µM), for inactives: at the highest dose activity change, negative = inhibition | hit rate 0.09% among 71,000 | AID 584, 2007; active = well fitted curve in the direction sought with a large enough effect; inconclusive = small, poorly fitted or top-dose-only effect; note: % is set by controls: 0 for no effect and ±100 for the full control effect
Target sequence (P00811 whole entry, looked up): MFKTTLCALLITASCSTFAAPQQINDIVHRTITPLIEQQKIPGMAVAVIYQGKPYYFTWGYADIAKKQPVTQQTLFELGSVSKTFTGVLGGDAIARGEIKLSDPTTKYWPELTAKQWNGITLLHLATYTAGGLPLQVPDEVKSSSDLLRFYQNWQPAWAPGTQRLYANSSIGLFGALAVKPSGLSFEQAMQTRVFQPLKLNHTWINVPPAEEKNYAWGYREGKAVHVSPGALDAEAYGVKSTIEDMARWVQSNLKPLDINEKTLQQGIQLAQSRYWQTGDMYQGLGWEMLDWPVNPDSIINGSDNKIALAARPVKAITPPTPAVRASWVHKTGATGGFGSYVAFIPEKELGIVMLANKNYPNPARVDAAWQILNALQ
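E. coli AmpC (5.3 nM) in 20 mM phosphate pH 7.0 with 0.01% Triton X-100, preincubated 15 min RT with compound; nitrocefin (2 uL of 800 uM stock) hydrolysis followed by 480 nm absorbance every 20 s over 4 min.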
AmpC nodet inh: Promiscuous and Specific Inhibitors of AmpC Beta-Lactamase (assay without detergent); P00811; AmpC nitrocefin hydrolysis, absorbance 480 nm, no detergent; Potency, µM (doses to about 28.7 µM), without a hit: at the top dose activity change, negative = inhibition; hit rate 1.8% among 71,000; note: % of control where 0% means no effect
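AmpC in 20 mM phosphate buffer pH 7.0 was preincubated 15 min at room temperature with compounds. Nitrocefin (800 uM stock) was then added and hydrolysis followed at 480 nm every 20 s for 4 min.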
Prx2 Sm inh: Schistosoma Mansoni Peroxiredoxins (Prx2); Potency, µM; AID 448, 2006; hit rate 0.07% among 65,000; Schistosoma mansoni peroxiredoxin 2 (Prx2); S. mansoni Prx2 activity coupled to TGR/GSH (TGR is thioredoxin glutathione reductase), NADPH fluorescence loss, qHTS
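qHTS, coupled TGR/Prx2 format; 15 min compound preincubation at RT; reaction started with H2O2 (2.5 mM aliquot); kinetic NADPH fluorescence decrease, ex 365/em 450 nm.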
Anthrax LT inh: qHTS Assay for Anthrax Lethal Toxin Internalization | Cells, anthrax lethal toxin internalization, FRET ratio (460/530) | hit rate 0.67% among 70,000 | AID 912, 2007 | Potency, µM (series often up to 40 µM), for inactives: at the top dose activity change, negative = inhibition, actives largely listed as inhibitors; note: % is set by controls: 0 for no effect and ±100 for the full control effect; nearly all actives have a fitted effect of over 50% in size
An asterisk follows results filed as active; u = inconclusive; x = not tested or not shown; [ ] = another dose, or the depositor's remark. Only some compounds are listed: those with a hit (about 2.6% of all), similar ones and a draw of the others. Unless noted, calls come from the whole dose curve. Potency is the fitted concentration of half-maximal effect.

SMILES | AmpC inh det | AmpC nodet inh | Prx2 Sm inh | Anthrax LT inh
CCOC(=O)c1cnc2c(C#N)c(C)nn2c1-c1ccccc1 | 10% | 4µM*[single pt active] | x | -10%
CCCCCCCCCCCCCCCC(=O)NC[C@@H](COP(=O)([O-])OCC[N+](C)(C)C)OCC | -4% | 201% | u | u
CCOC(=O)N1CCN(c2c(NCCCN(C)c3ccccc3)c(=O)c2=O)CC1 | 12% | 4µM*[single pt active] | >57 | -1%
CO[C@H]1COC(=O)[C@@H](C)COC(=O)[C@@H](Cc2ccccc2)NC(=O)C/C=C\[C@H]1C | x | x | x | -6%[8 µM]
O=C1c2c(O)cc(O)cc2O[C@@H](c2ccc(O)c(O)c2)[C@H]1O | 18% | -13% | >57 | 2%
COc1ccc(Cn2c(=O)[nH]c3cc(C(=O)NCc4ccc5c(c4)OCO5)ccc3c2=O)cc1 | -4% | 13µM*[single pt active] | >57 | -6%
O=C(NCc1ccc2c(c1)OCO2)C1CCCN(S(=O)(=O)c2cccnc2)C1 (stereo not given) | 12% | 4µM*[single pt active] | >57 | -11%
CN1c2cc3c(cc2N=C(c2ccc(C(=O)O)cc2)c2ccccc21)C(C)(C)CCC3(C)C | x | x | x | 10µM*
COCCN(CCOC)c1nc(C)nc2c1nc(-c1ccccc1)n2CCN1CCCC1 | 14% | 63% | x | -2%
NC(=O)SCC(=O)Nc1ccc(Cl)c(Cl)c1 | 8% | 5µM* | x | -11%
COc1cccc(C2CC(c3c(F)cccc3Cl)n3nc(N)nc3N2)c1 (stereo not given) | -2% | 35% | >57 | -18%
CO/N=C(\C)CCN1CCc2nc(-c3ccccc3)c(-c3ccccc3)cc2C1 | x | x | x | -3%[8 µM]
CC(C)CN(CCCNC(=O)CC1Oc2ccccc2NC1=O)CC(C)C (stereo not given) | -7% | -10% | >57 | -3%
CN(CCc1ccc(Cl)c(Cl)c1)[C@H]1CCCC[C@H]1N1CCCC1 | -6% | 42% | >57 | 25µM*
COc1ccc(-c2cc(CCCC(=O)NCCc3ccc(OC)cc3OC)no2)cc1 | 15% | 40% | >57 | x
N#Cc1cccc(NC(=O)N2CCCC3(CCN(C(=O)c4cc(C(F)(F)F)cc(C(F)(F)F)c4)CC3)C2)c1 | -2% | 53% | >57 | u
CCOC(=O)N1CCN(C(=O)c2sc3nc(-c4ccc(F)cc4)cn3c2C)CC1 | -4% | 119% | >57 | 0%
CCOC(=O)c1ccc(NC(=O)C2CCN(S(=O)(=O)CC)CC2)cc1 | -5% | 25% | >57 | 9%
Cc1cc(C(C)(C)C)c(O)c(C(C)(C)C)c1 | 12% | 4% | x | x
Nc1ncnc2c1ncn2[C@@H]1O[C@@H](C(=O)NC2CC2)[C@H](O)[C@@H]1O | 0% | -6% | >57 | 10%
CCC1CCCCN1CCCNC(=O)CC1Oc2ccccc2NC1=O (stereo not given) | 12% | 4µM*[single pt active] | >57 | -10%
CCOc1ccc(Cn2nnc(C(=O)Nc3cc(C)cc(C)c3)c2N)cc1 | 9% | 4µM*[single pt active] | >57 | u
NC(=O)CCCCC(N)=O | 10% | -14% | x | -3%
O=C(Nc1nc2c(s1)CCCC2)c1ccc2ncsc2c1 | 13% | 78% | >57 | 10µM*
Cc1ccccc1-c1nc(CS(=O)CC(=O)NCc2ccccc2)c(C)o1 (stereo not given) | 13% | 4µM*[single pt active] | >57 | -5%
SMILES | AmpC inh det | AmpC nodet inh | Prx2 Sm inh | Anthrax LT inh
CC(O)CCCCCCC/C=C/C=C/C(N)=O (stereo not given) | x | x | x | -13%[8 µM]
Cc1cccc(-n2nc3c(c2NC(=O)c2ccc(Br)o2)CSC3)c1 | 0% | 10µM* | >57 | u
O=C(CCN1C(=O)C2C3C=CC(C3)C2C1=O)NCCN1CCCc2ccccc21 (stereo not given) | -2% | 52% | >57 | 3%
CCCN1CCC[C@H](c2cccc(C#N)c2)C1 | -4% | -10% | >57 | -6%
Cc1cc(C(=O)CSc2nnc(-c3cccc(F)c3)n2N)c(C)n1Cc1ccc2c(c1)OCO2 | 9% | 16µM*[single pt active] | >57 | -14%
N=c1n(CCO)c2ccccc2n1CCOc1ccc(Cl)cc1Cl | 10% | 4µM*[single pt active] | >57 | u
CCCC[C@@H]1CN2[C@H](c3ccc(Br)cc3)[C@@H](C)CC[C@H]2C(=O)O1 | x | x | x | -22%[8 µM]
Cc1nc2c3ccccc3n(CC#N)c(=O)n2n1 | 11% | 2.5µM*[single pt active] | >57 | -11%
COc1ccc(N2C(=O)CC(Sc3ncn[nH]3)C2=O)c(OC)c1 (stereo not given) | -1% | 79% | x | 13µM*
Cc1ccc(N2C(=O)c3ccccc3C2Nc2ccccc2F)nc1 (stereo not given) | 10% | 4µM*[single pt active] | >57 | u
COc1ccccc1-c1ccc2ncnc(N3CCNCC3)c2c1 | 11% | 12% | >57 | u
Cc1cccc(CCNC(=O)CN(C)S(=O)(=O)c2ccc3c(c2)c(=O)n(C)c(=O)n3C)c1 | 14% | 4µM*[single pt active] | >57 | -10%
COc1ccc(-c2nc3c(c4c2CC(C)OC4)CN(CCC(C)C)CC3)cc1 (stereo not given) | x | x | x | -9%[8 µM]
O=C1C(SCCO)=C(SCCO)C(=O)c2ccccc21 | 10% | 10% | >57 | 4µM*
CCNc1ncc2nc(-c3ccccc3)c(=O)n(-c3ccc(OC)cc3)c2n1 | -2% | 14% | >57 | u
O=C(Cn1c(-c2ccccc2)noc1=O)Nc1ccc(N2CCCCCC2)cc1 | -2% | 13µM* | >57 | u
O=C(NC1CCCC1)C1CCCN(S(=O)(=O)c2cccc3cccnc23)C1 (stereo not given) | 14% | 3.2µM*[single pt active] | >57 | -14%
CCSc1nnc(Cn2c(=O)sc3ccccc32)n1C | 14% | 4µM*[single pt active] | >57 | -6%
COC(=O)c1ccccc1NC(=O)N1CCN(C/C=C/c2ccccc2)CC1 | -4% | 85% | >57 | -10%
CCOC(=O)C(C)(C)[C@H](O)C(C)C | -4%[5.75 µM] | -3%[5.75 µM] | >57 | u
CCn1cc(C(=O)Nc2nncs2)c(=O)c2cc(F)c(N3CCN(C(=O)c4ccco4)CC3)cc21 | -4% | 78% | >57 | -11%
COc1cc([C@@H](O)CN)ccc1O | -5% | -3% | >57 | 5%
O=C(CN1CCN(c2ccc(F)cc2)CC1)Nc1nnc(-c2ccccc2)s1 | 0% | 16µM*[single pt active] | >57 | 1%
N=C(c1ccc2ccccc2c1)c1ccccc1Cc1ccccc1 | -2%[5.75 µM] | -6%[5.75 µM] | >57 | u
CC[C@H]1CN2CC[C@@H]1C[C@@H]2[C@H](O)c1ccnc2ccccc12 | 2% | 1% | >57 | -14%
NC(=O)COc1ccc(=O)n(-c2ccccc2)n1 | 10% | 4µM*[single pt active] | >57 | -8%
COc1ccc(-c2noc(-c3ccc(Br)o3)n2)cc1OC | -2% | 9% | >57 | u
